Rows were chosen to be rich in hits. Some 4.8% of all compounds tested hit in one or more screens of this group.
ATXN2 expr inh – ATXN2 expression inhibition; HEK-293 ATXN2-luciferase reporter, luminescence, 24 h; Potency, µM (top dose mostly 57 µM), without a hit: top-dose activity change, negative = inhibition, actives largely listed as inhibitors; 0.72% of 360,000 active; AID 1745845; also: potency is read from the fitted curve at half-maximal effect; % is scaled to controls: 0 for no effect and ±100 for the full control effect; nearly all actives have a fitted effect of over 55% in size
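qHTS (up to 57 uM final) was run with 24 h compound exposure of reporter cells at 37 °C. Each well was multiplexed: SteadyGlo luminescence measured ATXN2-luciferase expression after a fluorogenic Gly-Phe-AFC viability readout (25 uM final).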
ATXN viability – cell viability loss in ATXN counter-screen; 0.49% of 400,000 active; S2 cells (HEK-293 line with an ATXN2-luciferase reporter) viability, CellTiter-Fluor protease fluorescence, 24 h; Potency, µM (titrated, usually from 56.7 µM), most hits filed as cytotoxic; AID 651635; also: potency is read from the fitted curve at half-maximal effect; nearly all actives have a fitted effect of over 40% in size
D3 ag – activates the human D3 dopamine receptor; P35462; D3R DiscoveRx beta-arrestin cells, luminescence, 90 min; max activation, %; 0.58% of 410,000 active; in the data active = max activation above about 30%; also: 0% is about no effect
Target sequence (P35462 whole entry, looked up): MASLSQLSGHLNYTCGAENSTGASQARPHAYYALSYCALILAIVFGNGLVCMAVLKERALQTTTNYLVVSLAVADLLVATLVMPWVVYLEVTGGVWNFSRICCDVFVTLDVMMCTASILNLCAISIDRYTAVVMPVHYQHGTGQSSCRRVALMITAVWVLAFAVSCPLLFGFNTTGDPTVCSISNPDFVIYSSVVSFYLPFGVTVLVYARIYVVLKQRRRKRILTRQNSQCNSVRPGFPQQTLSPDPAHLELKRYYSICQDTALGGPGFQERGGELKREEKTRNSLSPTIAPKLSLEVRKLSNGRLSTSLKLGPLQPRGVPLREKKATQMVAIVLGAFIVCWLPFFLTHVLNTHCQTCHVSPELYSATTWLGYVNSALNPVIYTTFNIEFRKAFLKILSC
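Cells at 1500/well, incubated overnight, then treated with pinned compounds (dopamine as control) for 90 min at 37 degrees C. DiscoveRx reagent added for 30 - 60 minutes at room temperature; luminescence read.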
TGFb SMAD3 inh – blocks TGF-b signaling; HepG2 CAGA-GFP TGF-b/SMAD3 reporter, GFP fluorescence, 18 h; TGF-beta stimulated, 500 pg/mL final; Potency, µM (titrated, usually from 46.1 µM), for the others: top-dose activity, negative = inhibition, most hits filed as inhibitors; 1.2% of 410,000 active; AID 588855; also: potency is read from the fitted curve at half-maximal effect; % is scaled to controls: 0 for no effect and ±100 for the full control effect; nearly all actives have a fitted effect of over 65% in size
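First, reporter cells (HEPG2 CAGA-GFP) rested 2 h at 37 degrees C. Next, compounds were pinned in and TGF-beta added to 500 pg/mL final. After 18 h, GFP was imaged per cell and summed per well.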
DRD3 antagonist – D3 dopamine receptor (human) antagonism. P35462. D3R cells, DiscoveRx beta-arrestin luminescence, antagonist mode; active compounds read low. max response, negative = inhibition, %. 2.5% of 360,000 active. AID 652054; in the data active = max response below about -50%; inconclusive = no clear call, values can overlap the other calls; also: % is scaled to controls: 0 for no effect and ±100 for the full control effect
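Cells expressing the human receptor were seeded at 1500 cells/well, incubated overnight at 37 degrees C in 5% CO2, then exposed to library compounds with dopamine controls for 90 minutes at 37 degrees C before luminescent detection.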
HepG2 tox – HepG2 cytotoxicity, counter-screen for TGF-b inhibitors; HepG2 CAGA-GFP viability, ATP luminescence, 18 h; AID 588856; Potency, µM (titrated, usually from 46.1 µM), inactives show top-dose activity change, negative = cytotoxicity, usual class: cytotoxic; 0.76% of 410,000 active; also: potency is read from the fitted curve at half-maximal effect
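CellTiter-Glo luminescence gave cytotoxicity after 18 hours at 37 degrees C. The cells were HepG2 CAGA-GFP in 1% FBS DMEM, stimulated with 500 pg/mL TGF-beta after compound addition. %Activity was normalised to no-cell wells (complete cell-killing) and DMSO (no toxicity), and curves were fitted and classified.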
* marks the source's active call; other numbers are inactive results; i = inactive; ? = inconclusive; . = not tested or not shown; ! = repeats disagree; [ ] = remark or other dose. Unless noted, calls follow the shape of the dose curve; as a rule, active = well fitted curve in the direction sought with a large enough effect; inconclusive = small, poorly fitted or top-dose-only effect, or another doubt; inactive = no such curve, though single readings can be large; an effect the other way counts as inactive or inconclusive.

SMILES	ATXN2 expr inh	ATXN viability	D3 ag	TGFb SMAD3 inh	DRD3 antagonist	HepG2 tox
Cc1cccc(NC(=O)Cn2cc(C(=O)c3ccccc3)c3ccccc32)c1	.	.	3	10µM*	.	-18%
COc1cc2nc(N3CCCN(C)CC3)nc(N(C)C3CCN(C)CC3)c2cc1OC	.	.	.	?	.	-57%
CC(=O)OC1C(O)C(C)OC(OC2C(OC(=O)C3CCC4C(C3)OC3(CC(OC(=O)/C=C/c5ccccc5)C(C)CO3)C43CO3)OC(C)C(O)C2OC(C)=O)C1O (configuration not stated)	0.21µM*	?	6	?	4	4%
CCN(CC)C(=O)c1ccc(NC(=O)CCn2nc(-c3ccc(C)cc3)c3ccccc3c2=O)cc1	.	.	4	0%	.	-22%
CN1C(CC(=O)c2ccccc2)CCCC1CC(O)c1ccccc1 (configuration not stated)	-21%	i	-46	-4%	-80*	-30%
CC1=CC2/C=C(\C)CCC(O)C(O)/C=C/C(=O)C23C(=O)NC(CC(C)C)C3C1C (configuration not stated)	?	.	-12	3.2µM*	-74*	-117%
CC(Oc1ccccc1)C(=O)Nc1ccc(C(=O)OCc2cc(=O)n3nc(C4CC4)sc3n2)cc1 (configuration not stated)	-40%	?	4	-4%	.	-25%
Cc1c(N)nc([C@H](CC(N)=O)NC[C@@H](N)C(N)=O)nc1C(=O)N[C@H](C(=O)N[C@@H](C)[C@H](O)[C@@H](C)C(=O)N[C@@H](C(=O)NCCc1nc(-c2nc(C(=O)NCCC[S+](C)C)cs2)cs1)[C@@H](C)O)C(O[C@H]1O[C@H](CO)[C@H](O)[C@@H](O)[C@@H]1O[C@H]1O[C@H](CO)[C@@H](O)[C@H](OC(N)=O)[C@H]1O)c1cnc[nH]1 (some centres not stated)	14µM*	.	.	.	.	.
CCN1C(=O)c2ccccc2Sc2ccc(NC(=O)Nc3ccc(Br)c(C)c3)cc21	?	?	6	?	.	-2%
CNCCCN1c2ccccc2CCc2ccccc21	?	?	-82	24%	-75*	-32%
COC(=O)C(Cc1ccc(N(CCCl)CCCl)cc1)N=Cc1ccccc1O (configuration not stated)	3.2µM*	11µM*	-8	?	?	-52%
CCOc1ccc(-c2cc(C)[n+](CCc3ccc(OC)c(OC)c3)c(-c3ccc(OCC)cc3)c2)cc1	?	?	-7	?	-10	-35%
CC12CCCCC1=[N+]([O-])CN2O (configuration not stated)	9%	i	1	0%	-62*	-9%
CC(=O)c1c(O)n(-c2cccc(Cl)c2)c(=O)[nH]c1=O (tested in a mixture with another compound)	-13%	i	3	-2%	2	11%
CC(C)(C)c1cc(C=C(C#N)C#N)cc(Br)c1O	27µM*	.	.	.	.	.
CN1CCN(Cc2ccc(N)cc2)CC1	-16%	i	7	5%	-5	-5%
CC(N)Cc1c[nH]c2ccc(Cl)cc12 (configuration not stated)	-17%	i	5	?	21	-3%
O=c1[nH]/c(=C\c2ccc(N(CCCl)CCCl)cc2)c(=O)[nH]/c1=C\c1ccc(N(CCCl)CCCl)cc1	.	.	.	29%	.	-14%
C[C@@H]([C@H](O)c1ccccc1)N(C)C	.	.	8	.	.	.
Cc1ccc(Cl)cc1NC(=O)Cn1c(=O)oc2cc(S(=O)(=O)N3CCCC3)ccc21	.	.	-2	.	.	-38%
[S]=[Sb](=[S])[S][Sb](=[S])=[S]	.	.	5	.	.	.
OC(Cn1c2ccccc2c2ccccc21)C[n+]1cccc2ccccc21 (configuration not stated)	?	22µM*	0	?	-15	-96%
CC(C)n1c(O)c(C2c3cc(Cl)ccc3Oc3[nH]c(=O)n(C(C)C)c(=O)c32)c(=O)[nH]c1=O (configuration not stated)	4µM*	11µM*	5	6.3µM*	-6	14µM*
C[N+](C)(C)CCOC(=O)C(O)(c1ccccc1)c1ccccc1	13%	i	8	.	.	.
CC1(C)S[C@@H]2[C@H](N3C(=O)C(c4ccccc4)NC3(C)C)C(=O)N2[C@H]1C(=O)O (some centres not stated)	.	.	-25	.	.	.
SMILES	ATXN2 expr inh	ATXN viability	D3 ag	TGFb SMAD3 inh	DRD3 antagonist	HepG2 tox
CCN(CC)C(=O)c1ccc(NC(=O)COc2ccc(-c3nn(C)c(=O)c4ccccc34)cc2)cc1	?	i	19	10µM*	46	-13%
CCc1ccc(CNC(=O)c2ccc3c(c2)N=C(C)c2cc(C)ccc2S3)cc1	-18%	?	-17	?	.	-18%
Cc1c(C(=O)NCc2ccc3c(c2)OCO3)cnn1-c1ncc2c(n1)-c1ccccc1CC2	.	i	.	.	.	.
O=C(Nc1ccc(Br)cc1)c1ccc(F)c(S(=O)(=O)N2CCCc3ccccc32)c1	.	.	6	?	.	-20%
COc1ccccc1-c1nn2c(=O)cc(CN3CCN(C(=O)Nc4ccc(C)cc4Cl)CC3)nc2s1	-10%	?	6	-1%	.	-2%
O=C(Nc1c(Cl)cccc1Cl)Oc1cccc2cccnc12	?	.	2	?	-52*	-2%
Cc1ccc2oc(=O)n(CCNC(=O)Nc3ccc(C)c(F)c3)c2c1	.	.	2	0%	.	-35%
COCCNCCOc1ccc(C(C)(C)c2ccccc2)cc1	-14%	i	-29	15%	-57*	-2%
CCOc1ccc(-c2nc(CSCC(=O)NCCc3ccc(OCC)c(OCC)c3)c(C)o2)cc1	20µM*	32µM*	-2	-17%	.	-16%
N/C(=N\N=C\c1ccc(O)cc1O)N[N+](=O)[O-]	11%	i	-4	-3%	-64*	-1%
O=Cc1ccc(O)cc1	.	.	.	1%	.	10%
COc1ccc2[nH]cc(CCN=C(NC(=O)c3ccccc3OC)Nc3nc(C)cc(C)n3)c2c1	-35%	i	3	?	.	-23%
CNCCc1ccc(O)c(O)c1	-8%	i	116*	?	15	-30%
COc1ccc(NC(=O)Cn2c(=O)oc3cc(S(=O)(=O)N4CCC(C)CC4)ccc32)c(OC)c1	.	.	-20	13µM*	.	-30%
Cc1cccc(OCC(=O)Nc2cc(-c3ccccc3F)nn2-c2ccccc2)c1	-23%	?	-5	1%	.	-4%
C1=C(c2ccccc2)CCNC1	-16%	i	-36	8%	-52*	-5%
